Assay results taken from PubChem BioAssay (EPA / NIEHS).
Inconclusive results are not listed. The source made the active and inactive calls. How the source made its calls: active means hit-call score of the fitted dose curve at least 0.9, where 1 is the maximum; inconclusive means response in the unintended direction; inactive means score below 0.9.

Columns and labels:
[1] = ATG_XTT_Cytotoxicity: Cytotoxicity Assessment in the Attagene TRANS-FACTORIAL HepG2 Assay (AID 2283584)
Summary of the method: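 24 h chemical exposure of reporter-transfected HepG2; XTT signal loss vs DMSO indicates cytotoxicity.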

[2] = biological target: Cellular tumor antigen p53 (Homo sapiens) (UniProt P04637); test: TOX21_p53_BLA_p2_ratio: Tox21 HCT-116 p53 Agonism Beta-lactamase Assay, Ratio, Phase 2 (AID 2283592)
Cellular tumor antigen p53 (Homo sapiens), sequence (P04637 whole entry, looked up): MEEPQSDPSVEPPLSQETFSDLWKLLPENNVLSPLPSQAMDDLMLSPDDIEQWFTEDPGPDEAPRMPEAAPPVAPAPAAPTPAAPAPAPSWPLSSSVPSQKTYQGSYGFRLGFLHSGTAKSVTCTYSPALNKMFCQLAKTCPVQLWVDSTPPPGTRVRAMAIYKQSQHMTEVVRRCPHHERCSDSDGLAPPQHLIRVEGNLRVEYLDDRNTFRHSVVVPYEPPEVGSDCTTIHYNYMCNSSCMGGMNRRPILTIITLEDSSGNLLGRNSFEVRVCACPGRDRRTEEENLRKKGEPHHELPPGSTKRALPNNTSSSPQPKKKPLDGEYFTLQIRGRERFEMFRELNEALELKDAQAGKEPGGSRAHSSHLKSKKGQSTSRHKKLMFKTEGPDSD
Summary of the method: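 DMSO-normalized, positive-direction endpoint derived from the 460 nm/530 nm FRET ratio in HCT116 p53 beta-lactamase reporter cells exposed 16 h at 37C and loaded with CCF4-AM for 2 h.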

[3] = biological target: Cellular tumor antigen p53 (Homo sapiens) (UniProt P04637); test: TOX21_p53_BLA_p3_ratio: Tox21 HCT-116 p53 Agonism Beta-lactamase Assay, Ratio, Phase 3 (AID 2283596)
Summary of the method: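 Cells were seeded at 4000/well, rested 5 h at 37C, then dosed with DMSO compound solutions (217-fold dilution) for 16 h. CCF4-AM substrate was loaded for 2 h at room temperature, and the 460/530 nm emission ratio was fitted for gain of signal versus DMSO.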

[4] = TOX21_p53_BLA_p5_viability: Viability Assessment in the Tox21 HCT-116 p53 Agonism Beta-lactamase Assay, Phase 5 (AID 2283600)
Summary of the method: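 Here cell health was gauged by ATP levels in wells holding 4000 cells, each treated 16 h with DMSO-delivered compounds at 217-fold dilution; reduced luminescence marked toxicity.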

[5] = biological target: Cellular tumor antigen p53 (Homo sapiens) (UniProt P04637); test: TOX21_p53_BLA_p5_ratio: Tox21 HCT-116 p53 Agonism Beta-lactamase Assay, Ratio, Phase 5 (AID 2283599)
Summary of the method: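 HCT-116 cells carrying a p53-inducible beta-lactamase reporter were seeded at 4000 cells/well and dosed after 5 h with compound in DMSO (217-fold dilution). After 16 h at 37C, CCF4-AM substrate was added for 2 h, and the 460/530 nm emission ratio was scored as gain-of-signal versus DMSO.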

[6] = biological target: Cellular tumor antigen p53 (Homo sapiens) (UniProt P04637); test: TOX21_p53_BLA_p4_ratio: Tox21 HCT-116 p53 Agonism Beta-lactamase Assay, Ratio, Phase 4 (AID 2283601)
Summary of the method: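 HCT116 cells carrying an inducible beta-lactamase reporter were plated at 4000 cells/well, rested 5 h, then exposed to compounds in DMSO (217-fold dilution) for 16 h at 37C. CCF4-AM substrate was loaded 2 h at room temperature; 460/530 nm emission ratio scored gain-of-signal versus DMSO.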

[7] = TOX21_p53_BLA_p4_viability: Viability Assessment in the Tox21 HCT-116 p53 Agonism Beta-lactamase Assay, Phase 4 (AID 2283597);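 further: hits lower the luminescence signal meaning cytotoxicity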
Summary of the method: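 In this multiplexed secondary endpoint, HCT116 cells (4000 per well, compound at 5 h, 16 h treatment) received CellTiter-Glo after the beta-lactamase read. Luminescence after 30 min RT reflects ATP, and falling signal marks cytotoxicity.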

[8] = TOX21_p53_BLA_p2_viability: Viability Assessment in the Tox21 HCT-116 p53 Agonism Beta-lactamase Assay, Phase 2 (AID 2283591);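 further: compound exposure lasted 16 h at 37 °C; actives lower the ATP signal meaning cytotoxicity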
Summary of the method: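 HCT-116 p53-bla cells (4000/well) rested 5 h at 37C, then received compounds in DMSO (217-fold dilution) for 16 h at 37C, 5% CO2. After the CCF4 read, CellTiter-Glo was added; ATP luminescence was read after 30 min at room temperature.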

[9] = TOX21_p53_BLA_p3_viability: Viability Assessment in the Tox21 HCT-116 p53 Agonism Beta-lactamase Assay, Phase 3 (AID 2283593);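 further: cells exposed to compound for 16 h before reading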
Summary of the method: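 HCT-116 cells (4000/well) rested 5 h at 37C, then got DMSO compounds by pin tool (217-fold dilution) for 16 h at 37C, 5% CO2. After the bla read, CellTiter-Glo was added and luminescence read at 30 min, room temperature.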

Measured: AC50

Cc1cc(C2(c3cc(C)c(O)cc3C)OS(=O)(=O)c3ccccc32)c(C)cc1O
inactive: [1] | [2] | [3] | [4]

C=C(C)[C@@H]1CCC2=CC(=O)C[C@@H](C)[C@]2(C)C1
inactive: [1] | [2] | [3] | [5] | [4] | [6]

COC(C(=O)O)c1ccccc1 (stereo not drawn)
inactive: [1] | [2] | [7]

CCCC(=O)c1cc(O)c(O)cc1O
inactive: [8] | [2] | [9] | [3] | [7] | [5] | [4] | [6]

CC1(C)[C@H]2CC[C@]1(C)[C@H](O)C2
inactive: [8] | [2] | [9] | [3] | [7] | [5] | [4]

CCCCCC(CO)CCC (stereo not drawn)
inactive: [1] | [2] | [7] | [5] | [4] | [6]

CCCCCCCCC=O
inactive: [1] | [3] | [7] | [4]

CC(CCO)CCc1ccccc1 (stereo not drawn)
inactive: [1] | [2] | [3] | [5] | [6]

Sc1nc(S)nc(S)n1
inactive: [1] | [9] | [3] | [5] | [6]

NC(=O)Nc1ccc(Cl)cc1
inactive: [1] | [3] | [6]

CC1=CCC2C(C1)C2(C)C (stereo not drawn)
inactive: [1] | [2] | [3] | [5] | [4] | [6]

CC(C=O)Cc1ccc(C(C)C)cc1 (stereo not drawn)
inactive: [1] | [7] | [5] | [4]

O=c1cc(-c2ccccc2)oc2cc(O)cc(O)c12
inactive: [1] | [9] | [3] | [4]
active: [5] 22.3 µM | [6] 46.1 µM

CCCCc1ccc(N)cc1
inactive: [1] | [9] | [3] | [7] | [5] | [6]

CCO[Si](CCCS)(OCC)OCC
inactive: [1] | [9] | [5]

CCC(=O)OCc1ccccc1
inactive: [8] | [2] | [9] | [3] | [7] | [5] | [4] | [6]

C=CC(C)(O)CCC=C(C)CCC=C(C)C (stereo not drawn)
inactive: [1] | [2] | [3] | [5]
